Data on five molecules can be found in PubChem BioAssay.

Molecules are shown by their SMILES. The source made the active and inactive calls. Unless noted, the rule behind the calls is not given here.

For assay [1], the system named is Wnt5a (protein binding on small-molecule microarray). Description: Wnt5a binders on small-molecule microarray, primary screen, biophysical, 635/667 nm fluorescence (AID 1142).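 Note: fluorescence read at 667 nm with signal to noise per printed feature.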 The note with it: 635 nm fluorescence, higher = more signal.
Assay [2] is described as follows: cell viability in Huh7 cells, primary screen, cytotoxicity control for HCV replication inhibitor project, CellTiter-Glo luminescence, basal, 48 h (AID 1143).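 Note: Huh7 hepatoma cells carrying a hepatitis C replication reporter with no stimulus; test concentration not given here.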 The note with it: Huh7 HCV replicon, higher = more signal, called active from +8 up or from −8 down.
Assay [3] is described as follows: P. aeruginosa biofilm formation inhibitors, primary screen, PAO1 strain, BacTiter-Glo luminescence, LB-PBS (AID 1144). The note with it: 12 h, higher = more signal.
Assay [4] can be described thus: CREB reporter modulators without forskolin, primary screen, cell-based, PC12, CRE-LacZ reporter, unstimulated (AID 1145). The note with it: no forskolin, luminescence, 4.5 h, higher = more signal, called active from +8 up or from −8 down.
Assay [5] can be described thus: CREB reporter modulators under forskolin, primary screen, cell-based, PC12, CRE-LacZ reporter, forskolin-stimulated (AID 1146).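 Note: PC12 cells with 6xCRE LacZ reporter stimulated by forskolin 10 µM; beta-galactosidase reporter signal reflecting CREB driven transcription.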 The note with it: luminescence, 4.5 h, higher = more signal, called active from +8 up or from −8 down.
Assay [6] deals with Streptavidin (Streptomyces avidinii) (UniProt P22629). The assay can be described thus: streptavidin binders on small-molecule microarray, primary screen, artefact control for SMM compound annotation, biophysical, 635/667 nm fluorescence (AID 1147).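 Note: signal reflects streptavidin binding to arrayed compounds as a control protein.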 The note with it: streptavidin binding, higher = more signal.
Assay [7] can be described thus: small-molecule binders of probe aInhba, primary screen, biochemical, small-molecule microarray, 635/667 nm fluorescence (AID 1148).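 Note: score merges 667nm spot fluorescence with signal-to-noise for antibody binding to printed compounds.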 The note with it: higher = more signal.
For assay [8], the target named is Torsin-1A (Homo sapiens) (UniProt O14656). Description: torsin A binders from cell lysate, primary screen, small-molecule microarray, wild-type, 635/667 nm (AID 1149). The note with it: COS7 hTOR1A-WT lysate, 635 nm fluorescence, higher = more signal.
Assay [9] has the same target. The assay can be described thus: small-molecule binders of mutant TOR1A in lysate, primary screen, cell lysate, small-molecule microarray, COS7 lysate, 635/667 nm fluorescence (AID 1150).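 Note: score pools 667 nm emission and signal to noise measuring lysate protein binding.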 The note with it: COS7 hTOR1A mutant lysate, 635 nm fluorescence, higher = more signal.
The subject of assay [10] is Sonic hedgehog protein (Shh). The assay can be described thus: small-molecule binders of Shh protein, primary screen, biochemical, small-molecule microarray, 635/667 nm fluorescence (AID 1151).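 Note: Shh protein binding to compounds spotted on small-molecule microarray slides; score combines spot fluorescence intensity with signal-to-noise across triplicate slides.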 The note with it: small-molecule microarray binding, 635 nm fluorescence; higher = more signal.
A short description of assay [11]: E. coli DRC41 culture turbidity changes, primary screen, E. coli filamentation inducer project, strain DRC41, OD650, 48 h (AID 1152).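 Note: E. coli MC1000 strain DRC41 lacking acrAB efflux pump and sulA.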 The note with it: E. coli DRC41 (acrAB sulA), higher = more signal, called active from +8 up or from −8 down.
Assay [12] can be described thus: small-molecule binders of probe aLefty1, primary screen, biochemical, small-molecule microarray, 635/667 nm fluorescence (AID 1153).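 Note: score merges spot fluorescence with signal-to-noise ratio from the scanned slide images.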 The note with it: higher = more signal.
Assay [13] in a line: PSAC antagonists in infected red cells, primary screen, cell-based, P. falciparum Indochina, OD700, 1 h (AID 1154). The note with it: P. falciparum Indochina infected RBC osmotic lysis, higher = more signal, called active from +8 up or from −8 down.
The nature of assay [14]: PSAC antagonists in infected red cells, primary screen, cell-based, P. falciparum Indochina, OD700, 2 h (AID 1155).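 Note: lysis reports solute entry through the parasite surface anion channel PSAC; channel blockers reduce lysis of infected cells.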 The note with it: P. falciparum Indochina infected erythrocytes, osmotic lysis OD700; higher = more signal, called active from +8 up or from −8 down.
Assay [15] in a line: osmotic lysis modulators in infected erythrocytes, primary screen, PSAC antagonist project, cell-based, P. falciparum Indochina, OD700, 3 h (AID 1156). The note with it: higher = more signal, called active from +8 up or from −8 down.
Assay [16] in a line: PSAC antagonists in infected red cells, primary screen, cell-based, P. falciparum Indochina, OD700, 18 h (AID 1157). The note with it: P. falciparum Indochina infected erythrocytes, osmotic lysis OD700, 18 h; higher = more signal, called active from +8 up or from −8 down.
Assay [17] can be described thus: modulators of S6 phosphorylation in cells, primary screen, cell-based, A549, cytoblot, luminescence, serum-stimulated (AID 1158).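 Note: serum-stimulated A549 lung adenocarcinoma cells; signal is phosphorylated S6 detected by cytoblot immunostaining with HRP secondary.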 The note with it: A549 phospho-S6 cytoblot, 5 h, higher = more signal.
For assay [18], the target named is NADPH oxidase 2 (Homo sapiens) (UniProt P04839). The assay can be described thus: NOX2-dependent H2O2 signal modulators, primary screen, NOX inhibitor project, cell-based, HEK293-NOX2, PMA-stimulated, Amplex Red fluorescence (AID 1159). Note: test concentration not given here. The note with it: 45 min, higher = more signal, called active from +8 up or from −8 down.
For assay [19], the target named is NADPH oxidase 4 (Homo sapiens) (UniProt Q9NPH5). The assay can be described thus: NOX4-dependent H2O2 signal modulators, primary screen, NOX inhibitor project, cell-based, HEK293-NOX4, tetracycline-induced, Amplex Red fluorescence (AID 1160). The note with it: 45 min, higher = more signal, called active from +8 up or from −8 down.
Assay [20] addresses NADPH oxidase 5 (Homo sapiens) (UniProt Q96PH1). Description: NOX5-dependent H2O2 signal modulators, primary screen, NOX inhibitor project, cell-based, HEK293-NOX5, Amplex Red fluorescence (AID 1161). The note with it: HEK293-NOX5, ionomycin, 45 min, higher = more signal.

Chain of Torsin-1A (Homo sapiens) (O14656 whole entry, looked up): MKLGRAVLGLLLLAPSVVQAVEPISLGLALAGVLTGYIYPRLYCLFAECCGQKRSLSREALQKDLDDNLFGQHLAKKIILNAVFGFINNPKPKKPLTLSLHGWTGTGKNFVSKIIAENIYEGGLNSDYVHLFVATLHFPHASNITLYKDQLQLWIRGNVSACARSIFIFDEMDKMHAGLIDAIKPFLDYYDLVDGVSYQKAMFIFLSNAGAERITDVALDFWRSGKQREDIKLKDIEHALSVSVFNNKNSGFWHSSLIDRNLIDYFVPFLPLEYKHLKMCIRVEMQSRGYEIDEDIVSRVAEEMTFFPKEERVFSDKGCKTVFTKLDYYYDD
Chain of NADPH oxidase 5 (Homo sapiens) (Q96PH1 whole entry, looked up): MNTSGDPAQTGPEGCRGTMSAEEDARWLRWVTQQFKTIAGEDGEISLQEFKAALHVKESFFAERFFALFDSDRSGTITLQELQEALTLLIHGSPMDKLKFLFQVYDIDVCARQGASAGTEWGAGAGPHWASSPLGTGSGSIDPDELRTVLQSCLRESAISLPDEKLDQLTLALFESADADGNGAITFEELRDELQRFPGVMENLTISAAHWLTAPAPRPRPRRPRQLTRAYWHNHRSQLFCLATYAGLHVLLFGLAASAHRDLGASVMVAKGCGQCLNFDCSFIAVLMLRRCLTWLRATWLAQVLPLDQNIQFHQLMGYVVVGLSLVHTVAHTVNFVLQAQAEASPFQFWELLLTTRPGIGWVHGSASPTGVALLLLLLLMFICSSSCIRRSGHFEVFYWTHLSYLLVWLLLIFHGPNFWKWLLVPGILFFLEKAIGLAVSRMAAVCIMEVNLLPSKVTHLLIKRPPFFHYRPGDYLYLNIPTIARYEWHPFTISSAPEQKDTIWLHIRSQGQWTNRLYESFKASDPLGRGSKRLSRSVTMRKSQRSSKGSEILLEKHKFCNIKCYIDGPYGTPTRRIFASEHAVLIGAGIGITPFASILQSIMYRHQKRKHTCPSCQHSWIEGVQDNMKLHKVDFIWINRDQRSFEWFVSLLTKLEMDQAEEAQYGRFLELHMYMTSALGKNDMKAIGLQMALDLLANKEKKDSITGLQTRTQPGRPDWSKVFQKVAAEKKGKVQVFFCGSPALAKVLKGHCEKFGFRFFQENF
Chain of NADPH oxidase 2 (Homo sapiens) (P04839 whole entry, looked up): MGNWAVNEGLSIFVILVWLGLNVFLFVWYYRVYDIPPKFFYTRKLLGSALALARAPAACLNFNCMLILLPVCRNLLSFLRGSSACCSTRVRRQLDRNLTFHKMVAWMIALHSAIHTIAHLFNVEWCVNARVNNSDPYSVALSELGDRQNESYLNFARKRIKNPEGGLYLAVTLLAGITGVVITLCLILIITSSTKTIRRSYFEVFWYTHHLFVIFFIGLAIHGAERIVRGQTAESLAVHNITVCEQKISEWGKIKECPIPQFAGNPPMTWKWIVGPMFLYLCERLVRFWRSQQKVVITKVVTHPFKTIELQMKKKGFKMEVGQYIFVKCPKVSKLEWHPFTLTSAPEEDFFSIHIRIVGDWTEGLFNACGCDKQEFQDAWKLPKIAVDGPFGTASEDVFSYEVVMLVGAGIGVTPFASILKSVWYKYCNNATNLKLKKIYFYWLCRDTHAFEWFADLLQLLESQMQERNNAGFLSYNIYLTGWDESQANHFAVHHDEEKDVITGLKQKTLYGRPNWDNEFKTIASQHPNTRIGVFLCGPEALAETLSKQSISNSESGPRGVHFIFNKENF
Chain of NADPH oxidase 4 (Homo sapiens) (Q9NPH5 whole entry, looked up): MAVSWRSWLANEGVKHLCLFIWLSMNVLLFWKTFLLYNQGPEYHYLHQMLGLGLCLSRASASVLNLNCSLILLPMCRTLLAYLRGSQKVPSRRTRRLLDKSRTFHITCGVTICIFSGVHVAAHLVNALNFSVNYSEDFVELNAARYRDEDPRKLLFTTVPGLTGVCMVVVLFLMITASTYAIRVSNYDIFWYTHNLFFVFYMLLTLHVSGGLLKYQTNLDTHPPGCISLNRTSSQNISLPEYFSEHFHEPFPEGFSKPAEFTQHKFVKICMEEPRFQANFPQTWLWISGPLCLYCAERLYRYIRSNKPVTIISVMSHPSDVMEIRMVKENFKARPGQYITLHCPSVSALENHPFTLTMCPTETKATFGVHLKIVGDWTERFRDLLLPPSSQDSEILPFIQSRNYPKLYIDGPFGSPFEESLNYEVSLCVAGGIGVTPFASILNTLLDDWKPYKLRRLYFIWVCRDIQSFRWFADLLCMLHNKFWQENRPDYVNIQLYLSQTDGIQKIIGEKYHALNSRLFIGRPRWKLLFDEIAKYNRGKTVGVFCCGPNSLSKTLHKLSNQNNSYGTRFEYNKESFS
Chain of Streptavidin (Streptomyces avidinii) (P22629 whole entry, looked up): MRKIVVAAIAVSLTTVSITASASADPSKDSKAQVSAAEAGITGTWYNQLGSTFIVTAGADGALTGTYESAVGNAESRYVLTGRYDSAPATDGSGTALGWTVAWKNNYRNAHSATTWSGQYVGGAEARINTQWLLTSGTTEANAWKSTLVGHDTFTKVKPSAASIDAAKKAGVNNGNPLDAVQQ

As for `C=CCN1C(=O)[C@]2(O[C@H](CCn3cc(CCO)nn3)[C@@H]([Si](C)(C)c3ccc(OC)cc3)[C@@H]2C)c2cc(N3CCOC3=O)ccc21`, the composite z-score in assay [1] was -0.246; in [6], 1.32; in [7] it was -0.253; in the assay with Torsin-1A (Homo sapiens) [8], 0.419; in the assay with Torsin-1A (Homo sapiens) [9] it was 0.855; in assay [10] it was 0.6. Further, the composite z-score in assay [12] amounted to 0.0509. Also, the z-score in assay [2] was -4.23 (inactive); in assay [3], -0.771 (inactive); in assay [4] it was 7.08 (inactive); in assay [5], 0.144 (inactive); in assay [11], -0.902 (inactive); in [13] it was 6.82 (inactive). Moreover, the z-score in assay [14] was 0.536 (inactive); in [15], -0.5 (inactive); in assay [16] it was 0.376 (inactive); in assay [17] it was 0.199; in assay [18] it was 0.111 (inactive); in [19] it was 3.32 (inactive). Besides, in [20], the z-score came to 1.57.
`COC(=O)[C@H]1COC(c2ccc(OCCCO)cc2)=N1`: the composite z-score was -0.0323 in assay [1]; -0.998 in assay [6]; -0.204 in assay [7]; 0.337 in the assay with Torsin-1A (Homo sapiens) [8]; 1.4 in the assay with Torsin-1A (Homo sapiens) [9]; -0.196 in assay [10]. The molecule also yielded a composite z-score in assay [12] of 0.245. Besides, the z-score in assay [2] is -0.597 (inactive); in assay [3] it was -0.767 (inactive); in assay [4] it was 0.0686 (inactive); in assay [5] it was 0.697 (inactive); in assay [11], -0.13 (inactive); in assay [13], 22.4 (active). Further, the z-score was 5.33 (inactive) in [14]; 0.0031 (inactive) in assay [15]; 0.642 (inactive) in assay [16]; -0.0797 in assay [17]; -0.257 (inactive) in assay [18]; 0.172 (inactive) in [19]. This molecule yielded a z-score in assay [20] of -0.663.
Take `CC(C)(C)N1C(=O)[C@H]2[C@H]3[C@H](O)[C@H](O)CC(=NOCc4ccccc4)[C@@H]3CC[C@H]2C1=O`: the composite z-score in assay [1] is 0.351; in assay [6] it was 0.33; in assay [7], -0.0986; with Torsin-1A (Homo sapiens) [8], 0.678; with Torsin-1A (Homo sapiens) [9], 0.119; in assay [10], 1.26. In addition, the composite z-score in assay [12] is -0.0162. In addition, the z-score was -0.939 (inactive) in [2]; 0.614 (inactive) in assay [3]; 0.16 (inactive) in [4]; 0.479 (inactive) in assay [5]; 0.831 (inactive) in assay [11]; 0.464 (inactive) in assay [13]. For the same molecule, the z-score in [14] is -1.53 (inactive); in assay [15], 0.877 (inactive); in assay [16], -2.27 (inactive); in [17] it was 0.581; in [18] it was -1.57 (inactive); in [19], 0.413 (inactive). For the same molecule, the z-score in assay [20] turned out to be 0.791.
Take `O=C1[C@H]2[C@H]3[C@H](O)[C@H](O)CC(=NOC[C@@H](O)COCc4ccco4)[C@H]3CC[C@H]2C(=O)N1C1CCCCC1`: the composite z-score in [1] was 0.257; in assay [6], -0.112; in assay [7], 0.158; in the assay with Torsin-1A (Homo sapiens) [8] it was 2.07; with Torsin-1A (Homo sapiens) [9], 1.64; in assay [10], 1.54. This molecule also had a composite z-score in assay [12] of 0.0245. Moreover, the z-score is -2.97 (inactive) in assay [2]; -0.925 (inactive) in assay [3]; 3.33 (inactive) in assay [4]; 0.279 (inactive) in [5]; -0.708 (inactive) in [11]; 1.6 (inactive) in assay [13]. For the same molecule, the z-score in assay [14] is -1.23 (inactive); in assay [15], 0.786 (inactive); in [16], -2.32 (inactive); in [17], 0.988; in assay [18] it was -2.55 (inactive); in [19] it was -0.583 (inactive). The same molecule yielded a z-score in assay [20] of -1.66.
For `CCOC(=O)CCN1C(=O)[C@H]2[C@H]3[C@H](O)[C@H](O)CC(=O)[C@H]3CC[C@H]2C1=O`, the composite z-score in [1] is 0.0032; in assay [6], 0.275; in [7], -0.183; with Torsin-1A (Homo sapiens) [8], 0.269; in the assay with Torsin-1A (Homo sapiens) [9], 0.326; in [10] it was 0.693. Also, in assay [12], the composite z-score was -0.0984. The z-score was -3.04 (inactive) in [2]; -0.829 (inactive) in [3]; 0.429 (inactive) in assay [4]; -0.236 (inactive) in [5]; -1.98 (inactive) in assay [11]; -0.062 (inactive) in assay [13]. In addition, the z-score is -0.426 (inactive) in [14]; -0.451 (inactive) in [15]; -1.42 (inactive) in [16]; 1.11 in assay [17]; -0.513 (inactive) in [18]; 0.947 (inactive) in assay [19]. Besides, in assay [20], the z-score was -0.00675.
